Shown are actives, neighbours in structure and some others; about 2.4% of the full set was active somewhere.
FEN1 inhibitor: inhibitors of human flap endonuclease 1; 390,000 compounds, 0.35% hits; Recombinant FEN1 flap cleavage, fluorescence, 15 min; P39748; Potency, µM (series often up to 114 µM), inactives show top-dose activity change, negative = inhibition, actives largely listed as inhibitors; further: on the % scale 0 is the no-effect control and ±100 the full control effect; nearly all actives have a fitted effect of over 65% in size
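Read-out was taken twice, immediately and after 15 min, following addition of 50 nM substrate to 10 nM FEN1 that had sat with test compound for 15 min at room temperature. Curves came from a four-parameter Hill model.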
POLI inh: DNA polymerase iota (human) inhibition. Q9UNA4. 390,000 compounds, 1% hits. Potency, µM (highest dose often 115 µM), without a hit: at the highest dose activity, negative = inhibition, actives largely listed as inhibitors. Pol iota fluorescent replication assay, 10 min. AID 588590
Target sequence (Q9UNA4 whole entry, looked up): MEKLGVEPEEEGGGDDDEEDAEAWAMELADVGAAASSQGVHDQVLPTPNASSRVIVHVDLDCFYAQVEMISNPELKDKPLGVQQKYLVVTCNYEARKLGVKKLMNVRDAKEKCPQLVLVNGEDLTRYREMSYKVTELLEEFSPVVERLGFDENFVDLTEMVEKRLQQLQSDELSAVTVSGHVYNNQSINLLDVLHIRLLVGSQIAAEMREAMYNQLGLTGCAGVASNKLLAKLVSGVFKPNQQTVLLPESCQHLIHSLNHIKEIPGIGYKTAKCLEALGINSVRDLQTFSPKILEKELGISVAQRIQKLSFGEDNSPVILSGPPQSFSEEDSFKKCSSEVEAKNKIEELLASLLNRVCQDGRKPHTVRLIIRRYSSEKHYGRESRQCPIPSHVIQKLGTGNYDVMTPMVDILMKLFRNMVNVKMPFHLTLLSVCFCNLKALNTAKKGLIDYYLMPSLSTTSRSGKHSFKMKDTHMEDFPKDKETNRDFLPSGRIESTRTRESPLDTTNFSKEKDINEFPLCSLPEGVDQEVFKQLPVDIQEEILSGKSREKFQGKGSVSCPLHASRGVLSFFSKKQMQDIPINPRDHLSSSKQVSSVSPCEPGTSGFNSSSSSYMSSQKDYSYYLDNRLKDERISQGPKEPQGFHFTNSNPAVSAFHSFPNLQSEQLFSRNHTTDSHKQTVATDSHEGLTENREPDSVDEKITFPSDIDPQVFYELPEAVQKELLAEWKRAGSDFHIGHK
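Pol iota at 10 nM preincubated 15 min with compounds at room temperature; reaction started with fluorescent substrate, 50 nM final. Fluorescence read kinetically at 0 and 10 min; buffer-only wells as negative control.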
Pol eta inh: DNA polymerase eta (human) inhibition. Q9Y253. recombinant Pol eta, fluorescent DNA replication assay. Potency, µM (doses to about 114 µM), for the others: at the highest dose activity change, negative = inhibition, actives largely listed as inhibitors. 390,000 compounds, 1.2% hits. AID 588591; further: on the % scale 0 is the no-effect control and ±100 the full control effect
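Fluorescent replication assay: 50 nM final substrate added after a 15 min room-temperature compound preincubation with 10 nM enzyme. Signal taken at 0 min and again at 10 min.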
WRN inhibitor: inhibitors of human WRN helicase; Potency, µM (series often up to 114 µM), inactives show at the highest dose activity change, negative = inhibition, hits mostly inhibitors; WRN helicase unwinding, fluorescent forked duplex, kinetic; Q14191; 360,000 compounds, 0.46% hits; further: on the % scale 0 is the no-effect control and ±100 the full control effect; nearly all actives have a fitted effect of over 55% in size
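Kinetic red-fluorescence monitoring (525/598 nm) tracks WRN helicase activity after 100 nM fluorophore-quencher forked duplex and 2 mM ATP are added to 20 nM enzyme pretreated 15 min at room temperature with compound.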
POLK inh: blocks human DNA polymerase kappa activity. Q9UBT6. purified Pol kappa, fluorescent DNA synthesis assay, 10 min. Potency, µM (series often up to 107 µM), for inactives: top-dose activity, negative = inhibition, usual class: inhibitors. 400,000 compounds, 0.53% hits. AID 588579; further: on the % scale 0 is the no-effect control and ±100 the full control effect
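Readout: fluorescence, taken kinetically at 0 and 10 min. Conditions: 10 nM Pol kappa, 15 min RT compound preincubation, 50 nM substrate final. Controls: enzyme-free buffer wells.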
Pol beta inh: DNA polymerase beta (human) inhibition; Potency, µM (doses to about 114 µM), for the others: top-dose activity change, negative = inhibition, usual class: inhibitors; P06746; 340,000 compounds, 1.3% hits; Pol beta primer extension/strand displacement, fluorescence kinetic; further: on the % scale 0 is the no-effect control and ±100 the full control effect
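Enzyme-only controls used 10 nM Pol beta; buffer lacking enzyme served as negative control. Compound preincubated 15 min, then 50 nM substrate added; 0 and 10 min reads at room temperature.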
* marks the source's active call; other numbers are inactive results; ? = inconclusive; . = no result shown; ! = repeats disagree; [ ] = another dose, or the depositor's remark. The call rests on the fitted dose curve; in most records, active means well fitted curve in the direction sought with a large enough effect; inconclusive means small, poorly fitted or top-dose-only effect, or another doubt; inactive means no such curve, though single readings can be large; an effect the other way counts as inactive or inconclusive. Potency means the concentration at half of the fitted maximal effect.

SMILES	FEN1 inhibitor	POLI inh	Pol eta inh	WRN inhibitor	POLK inh	Pol beta inh
O=C(Cc1ccccc1)Nc1cccc([N+](=O)[O-])c1	-2%	-4%	9%	-2%	0%[60.1 µM]	-8%
CN1CCC(N(C)C(=O)/C=C/c2cn(-c3ccccc3)nc2-c2cccs2)CC1	-19%	49%	-4%	5%	-8%	2%
C[n+]1ccc(/C=C/c2cc[n+](C)c3ccccc23)c2ccccc21	10µM*	?	.	.	?	.
Cc1c(C(=O)O)cccc1-c1ccc(/C=N/Nc2ccc(Br)cc2)o1	-1%	?	22µM*	?	-35%	?
Cc1nc(-c2ccccc2)c(-c2ccncc2)o1	.	.	.	.	17%[60.1 µM]	.
CC(=O)C1=C(O)C(=O)N(Cc2ccccc2)C1c1ccc(N(C)C)cc1 (stereo not drawn)	18µM*	-13%	0%	-1%[11.6 µM]	-18%	18%
CN(C)c1ccc(/C=C/c2sc3ccccc3[n+]2Cc2ccccc2)cc1	?	79µM*	.	.	?	.
CCCn1c(SCC(=O)NC(=O)NCc2ccco2)n[nH]c1=O	.	.	.	.	.	14µM*
O=C(C#Cc1ccccc1)c1cccc([N+](=O)[O-])c1	4%	?	-16%	18µM*	1%	-19%
Cc1ccc(C)c(NC(=O)N2CCc3cc(S(=O)(=O)N4CCC(C)CC4)ccc32)c1	-1%	28%	.	.	-6%	-10%
Cc1ccc(NC(=O)CCN2CCN(CCO)CC2)cc1C	2%	12%	4%	.	-10%	0%
CC(=O)/C(N=Nc1ccc(C(=O)O)cc1)=C(\C)O	10%	36%	0%	-3%	-3%	23%
COc1[nH]c(/N=C/c2ccccc2)c(C#N)c1C#N	50µM*!	79µM*	-7%	-34%	?	89µM*
Cc1ccc(C2CC(=O)Oc3ccc(C(C)(C)C)cc32)cc1 (stereo not drawn)	.	.	.	.	-20%	.
Cc1cc(N(C)C)c(C)cc1/C=C/c1ccnc2ccccc12	-3%	89µM*	.	.	-19%	.
COc1ccccc1C1C2=C(N=c3s/c(=C/c4cccc(OCC(=O)O)c4)c(=O)n31)c1ccccc1CC2 (stereo not drawn)	-21%	?	40µM*	-32%	-31%	50µM*
Cn1c(/N=C/c2cccs2)nc2ccccc21	-14%	20%	-4%	-7%	-9%	25%
Cc1ccc2c(c1)C(=O)[C@@]1(O)CCN(c3ccccc3)C1=N2	.	.	.	.	-4%[19.4 µM]	.
C=CCn1c(C)cc(C(=O)COC(=O)c2ccc3c(c2)NC(=O)CS3)c1C	5%	?	?	-5%[11.6 µM]	?	40µM*
COc1cccc(C(=O)NCC2CCN(c3ccc(S(=O)(=O)N4CCOCC4)cc3)CC2)c1	14%	20%	-13%	-1%[57.1 µM]	0%	40µM*
Cc1ccc(C(=O)O/N=C(\N)c2ccc(Br)cc2)cc1	-5%	89µM*	-22%	-2%[57.1 µM]	-23%	?
O=C(COC(=O)CNC(=O)C1CCCCC1)NC1CCCC1	-2%	-2%	.	.	-9%	.
CC1C(=O)N(Cc2cn(Cc3ccco3)nn2)CCS(=O)(=O)N1Cc1ccc(-c2ccncc2)cc1 (stereo not drawn)	.	.	50µM*	2%[11.6 µM]	.	.
O=C(COc1ccccc1C(=O)Nc1ccccc1)Nc1ccccc1-c1ccccc1	-10%	?	.	.	-7%	.
O=C(Sc1n[nH]c(=O)[nH]c1=O)c1ccccc1	1%	?	-12%	18µM*	0%	.
SMILES	FEN1 inhibitor	POLI inh	Pol eta inh	WRN inhibitor	POLK inh	Pol beta inh
CCc1ccccc1N1C(=O)N(Cc2cc(=O)n3ccccc3n2)c2ccccc2S1(=O)=O	11%	-2%	-10%	.	-6%[60.1 µM]	1%
Cn1ccnc1SCC(=O)Nc1sccc1C#N	-4%	?	?	-9%[57.1 µM]	?	32µM*
CC1(C)C(=O)NC2=C1C(=O)C(=O)c1ccccc12	.	.	.	.	-16%[12 µM]	.
CCOC(=O)c1ccc(NC(=O)CC2C(=O)N(c3ccccc3)C(=O)N2C2CCCCC2)cc1 (stereo not drawn)	17%	5%	-9%	.	-3%	-2%
NC(=O)c1ccc(Oc2ccc3ccc(=O)oc3c2)c([N+](=O)[O-])c1	-1%	?	28µM*	-15%[11.6 µM]	?	?
CCOc1ccc(C(=O)NCc2nnnn2-c2ccc(C)c(C)c2)cc1OCC	19%	-8%	1%	.	-8%[60.1 µM]	-16%
CC(C)(C)n1ncc2c(=O)n(Cc3ccc(C#N)cc3F)cnc21	-4%	0%	.	.	2%	.
O=C(CCC1N=C2c3ccccc3N=C(SCc3ccc(Cl)cc3)N2C1=O)NCCc1ccccc1 (stereo not drawn)	-17%	89µM*	-15%	.	-38%	16%
O=C1CCCN2N=C(SCC(=O)Nc3nc4ccccc4s3)SC2=N1	-5%	-24%	-17%	-12%	-22%	?
CC(=O)Nc1ccc(SCC(CC(C)C)N2CCN(CCc3ccccc3)CCC2=O)cc1 (stereo not drawn)	3%	-5%	.	.	0%	.
O=C(OC(C(=O)N1CCOCC1)c1ccccc1)c1c2c(nc3ccccc13)CCCC2 (stereo not drawn)	-1%	8%	.	.	-4%	.
Oc1ccc(NCc2cccs2)cc1	8%	32µM*	-18%	-27%	-12%	43%
CS(=O)(=O)c1ccc(NC(=O)COc2ccccc2C(=O)Nc2ccccc2)cc1	1%	12%	.	.	-6%	.
CC(=O)c1ccc2c(c1)C1C=CCC1C(c1ccncc1)N2 (stereo not drawn)	-18%	32µM*	?	-33%	-13%	?
O=C(O)c1cc(N/N=C/c2ccc(-c3ccccc3)cc2)ccc1Cl	5%	-6%	?	-21%	-2%	89µM*
CCOc1ccc(C(=O)c2ccc(OC)c(O)c2O)cc1	.	.	.	.	13µM*	.
c1ccc(N=c2nc(-c3ccccc3)n(-c3ccccc3)s2)cc1	-7%	-16%	.	.	-3%	.
CC(/C=C1\SC(=S)N(CCCC(=O)Nc2ccc(C(=O)O)cc2)C1=O)=C\c1ccccc1	-4%	?	32µM*	-12%[11.6 µM]	-27%	?
O=C(Nc1c(C(=O)O)oc2ccccc12)c1ccc(C(F)(F)F)cc1	-12%	5%	0%	.	-2%[60.1 µM]	?
CCOC(=O)N/N=C\c1ccc(-c2cccc(C(F)(F)F)c2)o1	-12%	9%	-9%	-23%	2%	29%
COC(=O)C1=C[C@@H](C(=O)OC)C2C3=C(C(=O)[C@]2(C)NC(=O)c2ccccc2)[C@H](C)[C@@H]2C(=O)N(C)C(=O)[C@@H]2[C@@H]3C1 (stereo partly drawn)	-8%	3%	.	.	-10%	.
